Screening data: PubChem, National Center for Advancing Translational Sciences (NCATS)
Pf growth 96h – P. falciparum growth inhibition at 96 hour, primary screen for plastid delayed-death inhibitors | P. falciparum luciferase reporter growth, 96 h | Potency, µM (doses to about 28.7 µM), for inactives: at the top dose activity change, negative = inhibition, most hits filed as inhibitors | 320,000 tested, 6.9% active | AID 504834; further: on the % scale 0 is the no-effect control and ±100 the full control effect
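96 h incubation, 37 C, 5% CO2, of luciferase-reporter P. falciparum-infected RBCs (2% hematocrit, 0.05% parasitemia final) with test compounds; endpoint luminescence.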
Pf growth 48h – inhibits P. falciparum growth in the first generation, 48 h | 310,000 tested, 5.9% active | AID 504832 | Potency, µM (titrated, usually from 28.7 µM), inactives show at the top dose activity change, negative = inhibition, actives largely listed as inhibitors | P. falciparum luciferase growth in erythrocytes, 48 h; further: on the % scale 0 is the no-effect control and ±100 the full control effect
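In quantitative HTS format, infected erythrocytes bearing luciferase-reporter parasites were treated for a single generation at 37 C. Luminescence after adding detection reagent served as the growth measure.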
Sm TGR block – inhibitors of Schistosoma mansoni thioredoxin glutathione reductase; AID 485364; purified TGR, DTNB reduction, TNB absorbance 405 nm; 360,000 tested, 3% active; Potency, µM (top dose mostly 114 µM), without a hit: at the highest dose activity change, negative = inhibition, usual class: inhibitors; Q962Y6; further: on the % scale 0 is the no-effect control and ±100 the full control effect; nearly all actives have a fitted effect of over 60% in size
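First, TGR (20 nM dispensed) and NADPH were mixed with compound. Second, a 15 min room-temperature incubation followed. Third, further NADPH and then DTNB were added to start the reaction. Finally, TNB absorbance was monitored kinetically.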
NS1 inh – influenza NS1 inhibition; AID 2326; Potency, µM (titrated, usually from 46.1 µM), for the others: at the highest dose activity, positive = more growth; 270,000 tested, 0.4% active; calls by dose curve; further: actives are rising curves; nearly all actives have a fitted effect of over 50% in size
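In this qHTS, NS1 from influenza A is expressed in budding yeast, where it slows growth. Cells are switched from glucose to 2% galactose medium (pH 6.0, -URA), treated with compound, and growth recovery is read at OD600.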
AMA1-RON2 inh – AMA1-RON2 (P. falciparum) interaction inhibition; AID 720542; Potency, µM (highest dose often 58.2 µM), inactives show at the highest dose activity change, negative = inhibition, hits mostly inhibitors; AlphaScreen AMA1-biotinylated RON2 peptide binding; 360,000 tested, 0.2% active;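 further: 0% = vehicle wells and -100% = peptide control; nearly all actives have a fitted effect of over 45% in size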
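AMA1 (3D7) with his tag at 25 nM final met compounds first, then biotinylated RON2 peptide at 25 nM; detection used donor plus acceptor beads, 10 µg/mL apiece, read by AlphaScreen after 30 min at room temperature.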
* = called active by the depositor; u = inconclusive; x = not tested or not shown. An excerpt weighted towards active compounds, which were near 11% of everything screened. Unless noted, the call rests on the fitted dose curve; in most records, active means well fitted curve in the direction sought with a large enough effect; inconclusive means small, poorly fitted or top-dose-only effect, or another doubt; inactive means no such curve, though single readings can be large; an effect the other way counts as inactive or inconclusive. Potency means the concentration at half of the fitted maximal effect.

SMILES | Pf growth 96h | Pf growth 48h | Sm TGR block | NS1 inh | AMA1-RON2 inh
CCOC(=O)C1CCN(C(=O)CCC(=O)NNc2nc3ccccc3c3nc(C)nn23)CC1 | u | u | -7% | 5% | 15%
CCC(=O)NC(c1cc(Cl)c2cccnc2c1O)C(C)C (stereo unspecified) | 13µM* | 2.9µM* | -6% | x | x
CN1CCN(C(=O)C23CC4CC(C)(CC(C)(C4)C2)C3)CC1 | u | -3% | 19% | -5% | -2%
CCCNC(=O)C1CCN(S(=O)(=O)c2ccc(Br)cc2)CC1 | 13% | 4.7µM* | 8% | u | -3%
Cc1cc(NC(=O)Cn2c(=O)c3c(ncn3CCC(C)C)n(Cc3ccccc3)c2=O)no1 | 6% | 3.3µM* | -2% | -15% | -6%
COc1cccc2cc(C(=O)N3CCCCCCC3)c(=O)oc12 | 1% | u | 2% | 16% | -6%
O=C(NCc1nnc(SCC(=O)N2CCCC2)o1)c1cccc(C(F)(F)F)c1 | 14% | 31% | -15% | -4% | -1%
Cc1cccc(-c2nc(SCC(=O)NCC3CCCO3)c3c(=O)n(C)c(=O)n(C)c3n2)c1 (stereo unspecified) | x | x | 4% | x | x
COc1ccc(C2Sc3nncn3N2Cc2ccc(C#N)cc2)cc1 (stereo unspecified) | 13µM* | -9% | 5% | 2% | -1%
CC(=O)c1cccc(Nc2cc(C)nc3ccc(C)cc23)c1 | u | 4.1µM* | 9% | 0% | -11%
CSc1cccc(N2C(=O)N(Cc3ccc([N+](=O)[O-])cc3)c3ccccc3S2(=O)=O)c1 | x | x | 3% | x | x
CCOc1cc(CNc2ccc(N3CCOCC3)cc2)cc(Br)c1OCC | u | u | -11% | 7% | 14µM*
Cc1ccc(CN(C)C(=O)c2cc(Br)c(Br)s2)o1 | 6% | 3% | 50µM* | -13% | -11%
Cc1ccc(C)n1CCN1CCN(S(=O)(=O)c2ccc(F)cc2F)CC1 | 13µM* | u | u | 1% | 29%
COc1ccc(CN2CC[C@H]3C=CCc4cccc(c43)C2)cc1 | u | 3.7µM* | 28µM* | x | u
CNC(=O)c1c(NC(=O)C(C)C)sc2c1CCC2 | -9% | 2.3µM* | 45µM* | -12% | 4%
Cc1ccc(C(=O)Nc2c3c(nn2-c2ccccc2)CS(=O)(=O)C3)cc1C | -4% | -4% | -21% | -9% | -2%
NS(=O)(=O)c1cccc(NC(=O)c2ccccc2NS(=O)(=O)c2ccc(F)cc2)c1 | -3% | -13% | 16% | 12% | 2%
CN(C)c1nnnn1Cc1ccccc1 | 17% | 27% | -6% | x | 14%
O=C(CSc1nnc(-c2cccnc2)n1Cc1ccco1)c1ccc2ccccc2c1 | u | -20% | 22µM* | -12% | 7%
COCCn1c(=NC(=O)CCS(=O)(=O)c2ccccc2)sc2cc(F)ccc21 | u | -13% | 40µM* | 2% | -3%
Cc1ccc(C(=O)N/N=C/c2ccc(-c3ccc(Br)cc3[N+](=O)[O-])o2)o1 | u | 9.3µM* | 50µM* | 4% | 45%
CCOc1ccc(CNc2nnnn2C)cc1OC | -34% | u | 35% | 17% | -8%
Cc1ccc(N(CC(=O)NC(C)(C)C)C(=O)CNC(=O)c2cccs2)cc1 | 6% | 7.4µM* | x | 2% | -6%
COC(=O)c1ccc(Nc2cc(C)nc3ccc(C)cc23)cc1 | u | u | 10% | -4% | -13%
SMILES | Pf growth 96h | Pf growth 48h | Sm TGR block | NS1 inh | AMA1-RON2 inh
Cc1cc(C(=O)C(=O)Nc2nnc(C(C)C)s2)c(C)n1-c1ccccc1 | x | x | 2% | x | x
O=S(=O)(c1ccc2ccccc2c1)N1CCN(S(=O)(=O)c2ccc3ccccc3c2)CC1 | x | x | x | -3% | x
COc1ccc(C)cc1NC(=O)C(NCC(O)c1ccccc1)c1ccccc1 (stereo unspecified) | 10µM* | u | 0% | 2% | -21%
O=C(COC(=O)c1cccnc1)Nc1cccc(Cl)c1 | 4.7µM* | -16% | -7% | -4% | -1%
CCc1nc2ccc(C(=O)N3CCN(c4ccc(Cl)cc4)CC3)cc2nc1CC | 5.2µM* | -10% | 0% | -17% | -3%
Cc1nc2sc(C(c3cccs3)N3CC(C)CC(C)C3)c(O)n2n1 (stereo unspecified) | u | 6.6µM* | -15% | -40% | 23%
COc1ccc(Br)cc1C(=O)Nc1ccc(-c2nc3ncccc3o2)cc1C | x | x | 0% | x | x
O=S(=O)(NCCc1nnc2ccc(SCc3ccc(C(F)(F)F)cc3)nn12)c1ccccc1 | x | x | -3% | x | x
O=C(Nc1ccccc1)C1=C(c2ccccc2)S(=O)(=O)CCS1(=O)=O | u | 12µM* | 0.25µM* | -5% | 8%
